# From PubChem BioAssay
# Where “and” joins values, the source holds several entries; their conditions need not be identical. Equal values may be shown once. Inconclusive results are not listed. For part of these data: Entries with a potency or affinity are not part of this list. Calls of active or inactive are those of the source. Unless noted, the rule behind the calls is not given here.
# Key:
# [1] = liver-stage malaria parasite growth inhibition, primary screen, cell-based, HepG2, luciferase luminescence, HepG2 viability (AID 624349; in the data active = parasite load remaining mostly below about 12%, no sharp cut-off; inactive = mostly above about 10%;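 note: 100% = mean of DMSO negative control wells on the same plate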); conditions: P. berghei liver stage in HepG2, luciferase luminescence, concentration not given here; parasite load remaining: stronger effect = lower value; viability: measured here: HepG2 viability without parasites
# [2] = differential killing of epithelial or mesenchymal cells, primary screen, imaging, PC-3E GFP, TEM4-18 mCherry, co-culture (AID 1345086;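 active = compounds killing one labelled cell type while sparing the other, by normalised counts and ratio limits, not self-fluorescent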;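 for all read-outs here: cells exposed to compound for 72 h before imaging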;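 for red/green cell ratio (normalised): normalised mesenchymal count divided by normalised epithelial count so high means epithelial killing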); conditions: imaging cell counts, at 1 µM; for red/green cell ratio (normalised): actives lie on both sides
# [3] = sensitizers of A549 cells to miR-34 induction, primary screen, imaging, A549 dox-inducible miR-34, nuclei and caspase counts (AID 1347080;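 active = compounds whose cell count with miR-34 switched on is under 0.7 times the count with it off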); conditions: A549 miR-34 inducible, Hoechst nuclei count, 48 h
# [4] = biological target: NAD(+) hydrolase SARM1 (Homo sapiens) (UniProt Q6SZW1); test: SARM1 TIR NADase inhibitors, cell lysate, NAD-Glo luminescence (AID 1508614;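 active = compound whose remaining NAD level is above about 45 nM, limit read from the data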;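 note: higher remaining NAD means stronger inhibition of SARM1 NADase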); conditions: SAM-TIR HEK293T lysate NADase, at 1 µM, stronger effect = higher value
# [5] = biological target: Mitogen-activated protein kinase 7 (Homo sapiens) (UniProt Q13164); test: ERK5 transactivation activators in reporter cells, primary screen, cell-based, HTS (AID 1508626;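 active = luciferase signal above three times the same-plate solvent-only control wells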;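 note: luciferase driven by Gal4-ERK5 fusion binding five Gal4 sites before minimal TATA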); conditions: HeLa Gal4-ERK5 transactivation, 18 h, at 5 µM, stronger effect = higher value
# [6] = system: Aerobactin synthetase IucA (Klebsiella pneumoniae hvKP1); test: Biochemical IucA enzyme inhibition primary screen of the Spectrum library (AID 1346200); conditions: malachite green pyrophosphate, A620, at 8 µM, stronger effect = lower value;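 note: 100% = wells without compound and 0% = wells lacking enzyme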
# [7] = mitochondrial permeability transition inhibitors (AID 1580); conditions: isolated mitochondria, permeability transition inhibition
# [8] = polyglutamine-triggered caspase-3 activation inhibitors, cell-based (AID 1583); conditions: polyglutamine-induced caspase-3 activation, cell assay; stronger effect = higher value;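 tested at 10 µM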
# [9] = suppressors of polyQ aggregation in yeast, 75Q-TubU reporter (AID 1593); conditions: Yeast 75Q polyglutamine aggregation reporter
# [10] = rescue of polyQ-huntingtin neuronal dysfunction in worms, whole organism, C. elegans mechanosensory neurons, N-terminal huntingtin (AID 1599); conditions: touch response, stronger effect = higher value
# [11] = inhibitors of mitochondrial cytochrome c release, biochemical, purified mitochondria (AID 1603); conditions: stronger effect = lower value;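 note: mouse liver mitochondria challenged with calcium chloride; signal normalized to the plate average as 100%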
# [12] = inhibitors of polyQ protein aggregation (AID 1604); conditions: polyglutamine-induced protein aggregation inhibition assay; stronger effect = higher value; tested at 2.5 µM
# [13] = enhancers of glutamate uptake in motor neurons, MN-1 cell line (AID 1612); conditions: MN-1 motor neuron cells, stronger effect = higher value;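 note: tested at 1 µM final; 0% = mean of DMSO vehicle wells on each plate; positive means more glutamate uptake than control and negative means less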
# [14] = suppressors of polyglutamine aggregation in yeast, 75Q-TubH (AID 1616); conditions: S. cerevisiae 75Q-TubH polyglutamine aggregation suppression; stronger effect = higher value
# [15] = circadian clock period modulators, cell-based, LOPAC library, luminescence reporter (AID 2774); conditions: circadian reporter cells, at 7 µM, actives lie on both sides;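 note: values are relative to mean of DMSO wells on each plate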
# [16] = hESC survival regulators, cell-based (AID 493140); conditions: human embryonic stem cell survival screen; stronger effect = higher value;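 note: cells exposed to compounds for four days before counting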
# [17] = system: Hepatitis C virus NS3 helicase; test: HCV NS3 helicase inhibitors, primary screen, biochemical, fluorescence polarization, LOPAC1280 library (AID 687035; in the data active = inhibition above about 37%); conditions: Purified HCV NS3 helicase, Cy5-dT15 ssDNA binding fluorescence polarization; stronger effect = higher value; concentration not given here
# [18] = Cy5 fluorescence quenching or enhancement artefacts, artefact control for HCV NS3 helicase inhibitor project, biochemical, LOPAC1280 (AID 687037); conditions: Cy5-DNA-NS3h complex fluorescence interference counterscreen
# [19] = system: Aerobactin synthetase IucA (Klebsiella pneumoniae, hypervirulent); test: IucA enzyme inhibition, biochemical, LOPAC library, absorbance readout (AID 1346212); conditions: IucA enzyme assay, absorbance (OD) readout; stronger effect = lower value;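 tested at 8 µM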;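 note: 100% = no compound wells and 0% = no enzyme wells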
# [20] = phospholipid biosynthesis inhibitors in animal cells, primary screen, cell-based, LOPAC library, screen 4 (AID 1347384); conditions: phospholipid biosynthesis inhibition screen, at 10 µM
# [21] = viability rescue of complex I mutant cybrids, primary screen, cell-based, galactose medium, ATP luminescence (AID 1645843;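 active = z-score of at least 1.8 in each of two replicates, scored against plate mean and spread of sample wells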;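 note: positive z means more ATP and so rescue of galactose-driven cybrid death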); conditions: complex I mutant cybrid cells, 72 h, stronger effect = higher value
# [22] = biological target: ATP-dependent translocase ABCB1 (Homo sapiens) (UniProt P08183); test: MDR1 (ABCB1) efflux transporter inhibition, cell-based (AID 377; in the data active = fluorescence slope change above about 50%); conditions: MDR1-expressing cells, fluorescent substrate accumulation slope; stronger effect = higher value; concentration not given here
# [23] = survival rescue of mitochondrial mutant cells in low glucose, primary screen, MELAS cybrids, Rieske KO mouse fibroblasts, CellTiter-Glo (AID 1508586;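 active = mean z-score across replicates of 1.96 or higher in either the MELAS or the Rieske mutant cell line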;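 note: z relative to plate mean and SD of compound and empty wells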)
# [24] = measured here: epithelial PC-3E GFP cell survival
# [25] = measured here: mesenchymal TEM4-18 mCherry cell survival
# [26] = measured here: relative caspase fold change +Dox/-Dox
# [27] = measured here: total cells with miR-34 induction, stronger effect = lower value
# [28] = measured here: total cells without miR-34 induction
# Mitogen-activated protein kinase 7 (Homo sapiens), sequence (Q13164 whole entry, looked up, the tested form may be a part): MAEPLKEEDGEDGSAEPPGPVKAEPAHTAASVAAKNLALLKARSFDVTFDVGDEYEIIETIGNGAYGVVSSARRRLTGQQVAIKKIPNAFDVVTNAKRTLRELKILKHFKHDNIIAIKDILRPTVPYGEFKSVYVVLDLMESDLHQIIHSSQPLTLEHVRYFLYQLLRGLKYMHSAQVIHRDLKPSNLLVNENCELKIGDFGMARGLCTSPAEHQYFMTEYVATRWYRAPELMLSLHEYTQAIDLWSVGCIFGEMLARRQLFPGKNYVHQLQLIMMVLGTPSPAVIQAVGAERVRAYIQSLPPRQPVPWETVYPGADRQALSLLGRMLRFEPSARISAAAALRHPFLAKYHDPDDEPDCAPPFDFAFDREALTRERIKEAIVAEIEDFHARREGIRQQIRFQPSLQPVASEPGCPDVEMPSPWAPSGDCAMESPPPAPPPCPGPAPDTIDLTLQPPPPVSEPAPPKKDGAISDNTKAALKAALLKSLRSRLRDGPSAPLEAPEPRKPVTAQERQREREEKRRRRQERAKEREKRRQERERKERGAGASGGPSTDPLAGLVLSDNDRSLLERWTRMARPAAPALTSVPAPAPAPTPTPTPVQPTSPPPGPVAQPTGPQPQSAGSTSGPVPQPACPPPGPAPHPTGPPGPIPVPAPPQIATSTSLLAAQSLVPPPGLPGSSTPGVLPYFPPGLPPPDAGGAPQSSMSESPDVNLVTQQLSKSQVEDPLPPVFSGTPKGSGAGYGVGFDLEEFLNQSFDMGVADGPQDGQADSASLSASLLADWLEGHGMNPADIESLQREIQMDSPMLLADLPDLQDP
# NAD(+) hydrolase SARM1 (Homo sapiens), sequence (Q6SZW1 whole entry, looked up, the tested form may be a part): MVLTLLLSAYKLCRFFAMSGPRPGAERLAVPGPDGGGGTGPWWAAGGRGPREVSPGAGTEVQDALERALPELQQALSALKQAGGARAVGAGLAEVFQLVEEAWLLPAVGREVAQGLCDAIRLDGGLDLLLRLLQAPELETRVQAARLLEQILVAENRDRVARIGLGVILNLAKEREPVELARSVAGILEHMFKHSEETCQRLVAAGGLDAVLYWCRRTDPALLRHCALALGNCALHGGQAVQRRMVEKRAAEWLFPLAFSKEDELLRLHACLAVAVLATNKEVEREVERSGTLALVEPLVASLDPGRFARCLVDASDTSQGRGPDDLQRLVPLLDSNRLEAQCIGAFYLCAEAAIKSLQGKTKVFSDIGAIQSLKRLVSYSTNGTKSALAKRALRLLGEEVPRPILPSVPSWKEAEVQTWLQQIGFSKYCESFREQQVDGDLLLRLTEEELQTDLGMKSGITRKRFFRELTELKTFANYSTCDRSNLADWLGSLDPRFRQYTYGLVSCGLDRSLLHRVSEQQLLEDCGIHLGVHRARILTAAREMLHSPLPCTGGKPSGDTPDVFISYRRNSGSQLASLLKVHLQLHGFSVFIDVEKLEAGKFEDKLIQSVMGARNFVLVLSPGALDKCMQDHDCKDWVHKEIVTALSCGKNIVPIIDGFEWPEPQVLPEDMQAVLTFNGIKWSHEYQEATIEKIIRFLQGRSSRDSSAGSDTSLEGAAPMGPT
# ATP-dependent translocase ABCB1 (Homo sapiens), sequence (P08183 whole entry, looked up): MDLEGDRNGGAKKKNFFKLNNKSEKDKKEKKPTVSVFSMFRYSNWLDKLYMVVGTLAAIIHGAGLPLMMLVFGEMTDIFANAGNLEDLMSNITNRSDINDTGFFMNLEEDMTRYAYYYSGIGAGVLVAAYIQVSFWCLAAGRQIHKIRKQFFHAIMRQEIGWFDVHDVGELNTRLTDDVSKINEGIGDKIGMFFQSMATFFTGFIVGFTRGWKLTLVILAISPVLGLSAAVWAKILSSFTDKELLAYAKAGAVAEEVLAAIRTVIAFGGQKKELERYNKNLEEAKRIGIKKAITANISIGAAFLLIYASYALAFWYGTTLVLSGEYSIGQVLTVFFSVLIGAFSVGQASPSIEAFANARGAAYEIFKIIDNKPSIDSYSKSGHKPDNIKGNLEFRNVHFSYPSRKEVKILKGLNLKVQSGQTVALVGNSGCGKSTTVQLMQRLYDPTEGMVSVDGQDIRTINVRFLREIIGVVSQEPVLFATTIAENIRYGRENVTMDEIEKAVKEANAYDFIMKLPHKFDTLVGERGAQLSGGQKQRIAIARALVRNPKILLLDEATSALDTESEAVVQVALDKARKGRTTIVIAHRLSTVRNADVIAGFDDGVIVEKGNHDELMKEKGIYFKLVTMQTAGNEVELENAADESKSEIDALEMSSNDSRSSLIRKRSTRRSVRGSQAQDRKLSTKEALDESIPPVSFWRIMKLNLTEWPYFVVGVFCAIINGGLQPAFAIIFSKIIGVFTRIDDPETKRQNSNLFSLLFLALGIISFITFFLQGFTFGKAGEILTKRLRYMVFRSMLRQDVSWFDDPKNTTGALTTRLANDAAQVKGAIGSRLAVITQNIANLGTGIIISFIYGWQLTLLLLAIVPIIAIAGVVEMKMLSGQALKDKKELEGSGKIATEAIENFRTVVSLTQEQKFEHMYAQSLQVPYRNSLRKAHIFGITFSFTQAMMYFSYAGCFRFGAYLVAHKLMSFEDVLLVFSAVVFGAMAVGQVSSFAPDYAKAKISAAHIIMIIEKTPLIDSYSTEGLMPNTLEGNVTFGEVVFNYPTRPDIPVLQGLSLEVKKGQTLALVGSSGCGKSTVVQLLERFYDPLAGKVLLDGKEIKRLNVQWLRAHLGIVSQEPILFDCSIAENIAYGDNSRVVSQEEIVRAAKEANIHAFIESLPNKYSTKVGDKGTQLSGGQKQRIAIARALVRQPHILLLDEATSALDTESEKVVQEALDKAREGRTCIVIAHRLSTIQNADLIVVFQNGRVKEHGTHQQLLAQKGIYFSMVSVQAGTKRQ
structure (smiles),measurement,setting,value
COC(=O)C(c1ccccc1)C1CCCCN1 (stereo not drawn),parasite load remaining,[1],51.8% (inactive)
same,viability,[1],106%
same,red/green cell ratio (normalised),[2],0.97 (inactive)
same,normalised cell number,[2]; [24],1.07
same,normalised cell number,[2]; [25],1.04
same,fold change,[3]; stronger effect = lower value,0.909 (inactive)
same,fold change,[3]; [26],3.99
same,cell count,[3]; [27],12600
same,cell count,[3]; [28],13900
same,remaining NAD,[4],10 nM (inactive)
same,luciferase signal,[5],44 AU (inactive)
C=C/C=C\CC1=C[C@@H](OC(=O)[C@@H]2[C@@H](C=C(C)C)C2(C)C)CC1=O,red/green cell ratio (normalised),[2],0.66 (inactive)
same,normalised cell number,[2]; [24],1.35
same,normalised cell number,[2]; [25],0.89
same,fold change,[3]; stronger effect = lower value,0.949 (inactive)
same,fold change,[3]; [26],1.14
same,cell count,[3]; [27],8080
same,cell count,[3]; [28],8520
O=C1C=CC(=O)c2ccccc21,red/green cell ratio (normalised),[2],0.81 (inactive)
same,normalised cell number,[2]; [24],1.25
same,normalised cell number,[2]; [25],1.02
same,activity remaining,[6],105% (inactive)
same,luciferase signal,[5],388 AU (active)
CCCCC[C@H]1C(=O)O[C@H](C)[C@H](NC(=O)c2cccc(NC=O)c2O)C(=O)O[C@@H](C)[C@@H]1OC(=O)CC(C)C,EC50,[7],0.3 µM (active)
same,inhibition,[8],29.9%
same,score,[9],0.73
same,rescue above control,[10],-18
same,cytochrome c release ratio,[11],0.26
same,inhibition of aggregation,[12],7.32%
same,glutamate uptake change,[13],3.11%
same,aggregation suppression score,[14],0.0257
same,red/green cell ratio (normalised),[2],0.71 (inactive)
same,normalised cell number,[2]; [24],0.78
same,normalised cell number,[2]; [25],0.55
same,activity remaining,[6],111% (inactive)
same,luciferase signal,[5],60 AU (inactive)
C[N+]1(C)C2CCC1CC(OC(=O)C(CO)c1ccccc1)C2 (stereo not drawn),period change,[15],0.05 hour (inactive) and -0.075 hour (inactive)
same,survival,[16],5.08 (inactive)
same,parasite load remaining,[1],37.4% (inactive)
same,viability,[1],106%
same,inhibition,[17],-4% (inactive) and -3% (inactive)
same,fluorescence ratio (interference),[18],1 (inactive)
same,red/green cell ratio (normalised),[2],1.05 (inactive)
same,normalised cell number,[2]; [24],0.95
same,normalised cell number,[2]; [25],1
same,remaining activity,[19],112% (inactive)
same,fold change,[3]; stronger effect = lower value,1.08 (inactive) and 0.98 (inactive) and 0.858 (inactive)
same,fold change,[3]; [26],1.57 and 0.863 and 5.64
same,cell count,[3]; [27],9760 and 10000 and 10600
same,cell count,[3]; [28],9050 and 10200 and 12400
same,outcome,[20],inactive
same,z-score,[21],0.49 (inactive) and 0.65 (inactive)
CC(=O)O[C@H]1CC[C@@]2(C)C(=CCC3C2CC[C@]2(C)C(=O)CCC32)C1 (stereo partly drawn),parasite load remaining,[1],162% (inactive)
same,viability,[1],84.8%
same,red/green cell ratio (normalised),[2],0.81 (inactive)
same,normalised cell number,[2]; [24],1.28
same,normalised cell number,[2]; [25],1.04
same,activity remaining,[6],103% (inactive)
C[C@]12CCC3[C@@H](CC[C@@]45O[C@@H]4C(O)=C(C#N)C[C@]35C)C1CC[C@@H]2O (stereo partly drawn),red/green cell ratio (normalised),[2],0.77 (inactive)
same,normalised cell number,[2]; [24],1.16
same,normalised cell number,[2]; [25],0.89
same,fold change,[3]; stronger effect = lower value,1 (inactive)
same,fold change,[3]; [26],0.592
same,cell count,[3]; [27],8890
same,cell count,[3]; [28],8870
CC[C@H]1C2CC3[C@@H]4N(C)c5ccccc5[C@]45C[C@@H](C2C5O)N3[C@@H]1O (stereo partly drawn),parasite load remaining,[1],88.5% (inactive)
same,viability,[1],73.8%
same,red/green cell ratio (normalised),[2],1.03 (inactive)
same,normalised cell number,[2]; [24],0.98
same,normalised cell number,[2]; [25],1.01
same,activity remaining,[6],112% (inactive)
O=c1[nH]c(=O)n(Cl)c(=O)n1Cl,red/green cell ratio (normalised),[2],1.21 (inactive)
same,normalised cell number,[2]; [24],0.87
same,normalised cell number,[2]; [25],1.05
same,fold change,[3]; stronger effect = lower value,0.959 (inactive)
same,fold change,[3]; [26],0.94
same,cell count,[3]; [27],8550
same,cell count,[3]; [28],8920
O=C(O)Cc1cnc[nH]1,period change,[15],0.01 h (inactive)
same,inhibition,[17],-1% (inactive)
same,fluorescence ratio (interference),[18],1 (inactive)
same,red/green cell ratio (normalised),"[2]; counts scaled to control wells, 1 = unselective",0.87 (inactive)
same,normalised cell number,[2]; [24],1.11
same,normalised cell number,[2]; [25],0.97
same,remaining activity,[19],121% (inactive)
same,fold change,[3]; stronger effect = lower value,0.943 (inactive)
same,fold change,[3]; [26],1.63
same,cell count,[3]; [27],10100
same,cell count,[3]; [28],10700
same,outcome,[20],inactive
same,z-score,[21],-0.12 (inactive)
CS(=N)(=O)CC[C@H](N)C(=O)O (stereo partly drawn),period change,[15],-0.08 h (inactive)
same,survival,[16],9.75 (inactive)
same,parasite load remaining,[1],18.6% (inactive) and 51.3% (inactive)
same,viability,[1],102% and 77.3%
same,inhibition,[17],-3% (inactive)
same,fluorescence ratio (interference),[18],1 (inactive)
same,red/green cell ratio (normalised),[2],0.94 (inactive)
same,normalised cell number,[2]; [24],1.08
same,normalised cell number,[2]; [25],1.02
same,remaining activity,[19],115% (inactive)
same,fold change,[3]; stronger effect = lower value,1.04 (inactive) and 0.811 (inactive)
same,fold change,[3]; [26],0.701 and 1.11
same,cell count,[3]; [27],10400 and 8780
same,cell count,[3]; [28],9920 and 10800
same,outcome,[20],inactive
same,z-score,[21],0.45 (inactive)
CC1=C2CCC3C(CC[C@]4(C)C(=O)CCC34)[C@@]2(C)CCC1=O (stereo partly drawn),parasite load remaining,[1],48.4% (inactive)
same,viability,[1],85.7%
same,red/green cell ratio (normalised),[2],0.88 (inactive)
same,normalised cell number,[2]; [24],1.27
same,normalised cell number,[2]; [25],1.12
same,activity remaining,[6],104% (inactive)
COc1cc2c3cc1Oc1c(OC)c(OC)cc4c1[C@@H](Cc1cccc(c1)Oc1ccc(c(O)c1)C[C@@H]3N(C)CC2)N(C)CC4,parasite load remaining,[1],114% (inactive)
same,viability,[1],67.7%
same,red/green cell ratio (normalised),[2],1.03 (inactive)
same,normalised cell number,[2]; [24],0.83
same,normalised cell number,[2]; [25],0.86
same,activity remaining,[6],112% (inactive)
C[N+]1(C)CCOC(O)(c2ccc(-c3ccc(C4(O)C[N+](C)(C)CCO4)cc3)cc2)C1 (stereo not drawn),fluorescence slope change,[22],1.8% (inactive)
same,period change,[15],0.02 h (inactive)
same,survival,[16],3.33 (inactive)
same,parasite load remaining,[1],172% (inactive) and 77.5% (inactive)
same,viability,[1],105% and 75.6%
same,inhibition,[17],3% (inactive)
same,fluorescence ratio (interference),[18],1 (inactive)
same,red/green cell ratio (normalised),[2],0.92 (inactive)
same,normalised cell number,[2]; [24],1.15
same,normalised cell number,[2]; [25],1.05
same,remaining activity,[19],108% (inactive)
same,fold change,[3]; stronger effect = lower value,1.02 (inactive) and 0.872 (inactive)
same,fold change,[3]; [26],0.804 and 1.21
same,cell count,[3]; [27],10300 and 8560
same,cell count,[3]; [28],10200 and 9810
same,outcome,[20],inactive
same,z-score,"[23]; MELAS cybrid survival, CellTiter-Glo 48 h, stronger effect = higher value",-0.344 (inactive)
same,z-score,"[23]; Rieske KO mouse fibroblast survival, CellTiter-Glo 72 h",-0.223
same,z-score,[21],0.135 (inactive)
